# Source: PubChem (National Center for Advancing Translational Sciences (NCATS))
# The list is not random: actives were taken first. Their share in the collection is about 6.5%.
# MARV entry inh: blocks Marburg virus binding to or entry into cells. Potency, µM (top dose mostly 37.8 µM), inactives show at the highest dose activity change, negative = inhibition, most hits filed as inhibitors. Marburg virus pseudotyped entry inhibition, cell reporter. AID 540276. hit rate 1.8% among 300,000; calls by dose curve; tested in HEK293 cells; note: potency is the fitted concentration of half-maximal effect
# VACV Venus inh: vaccinia inhibition (Venus reporter) | Vaccinia virus Venus reporter expression, fluorescence | Potency, µM (highest dose often 36.5 µM), for the others: at the top dose activity change, negative = inhibition, hits mostly inhibitors | hit rate 0.46% among 330,000; calls by dose curve; tested in A549 cells; note: potency is the fitted concentration of half-maximal effect; nearly all actives have a fitted effect of over 30% in size
# Vaccinia mCherry: inhibitors of vaccinia virus infection (mCherry reporter signal) | Vaccinia virus mCherry reporter infection, fluorescence | Potency, µM (highest dose often 36.5 µM), without a hit: at the highest dose activity change, negative = inhibition, usual class: inhibitors | hit rate 0.63% among 310,000 | AID 720579; calls by dose curve; tested in A549 cells; note: potency is the fitted concentration of half-maximal effect; nearly all actives have a fitted effect of over 35% in size
# FMDV antiviral: antivirals against foot and mouth disease virus; FMDV antiviral cell-based qHTS; Potency, µM (top dose mostly 57.9 µM), without a hit: at the top dose activity change, negative = inhibition, usual class: inhibitors; hit rate 1.2% among 410,000; AID 1159524; calls by dose curve; tested in HEK293T cells; note: read-out not given here; potency is the fitted concentration of half-maximal effect; nearly all actives have a fitted effect of over 45% in size
# HCMV inh: human cytomegalovirus inhibition; HFF cells, HCMV-luciferase reporter, 72 h; stronger effect = lower value; activity change, negative = inhibition, % at 57.5 µM; hit rate 4.5% among 410,000; AID 1259415; in the data active = activity change below about -60%; inconclusive = no clear call, values can overlap the other calls; inactive = above about -39%
#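 Steps: HFFs plated, 16 h 37C; compounds added; HCMV-luciferase added to MOI 1 PFU/cell; 72 h 37C; OneGlo reagent, 5 min room temperature; luminescence read, normalized to controls.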
# Lassa entry inh: blocks Lassa virus binding to or entry into cells; hit rate 1.2% among 300,000; AID 540256; Potency, µM (highest dose often 37.9 µM), without a hit: top-dose activity change, negative = inhibition, hits mostly inhibitors; Lassa virus pseudotype entry inhibition, cell reporter; calls by dose curve; tested in HEK293 cells; note: potency is the fitted concentration of half-maximal effect; nearly all actives have a fitted effect of over 50% in size
# Starred values were filed as active, the others as inactive; i = inactive; ? = inconclusive; . = not tested or not shown; [ ] = another dose, or the depositor's remark. % is set by controls: 0 for no effect and ±100 for the full control effect.
SMILES,MARV entry inh,VACV Venus inh,Vaccinia mCherry,FMDV antiviral,HCMV inh,Lassa entry inh
C=CCNc1cccc2c1S(=O)(=O)N[C@H](C)CO2,.,.,.,.,10.6,.
Cn1ncc2c(Nc3ccc(-c4ccccc4)cc3)ncnc21,2.91µM*,-10.5%,?,.,?,3.66µM*
CC(C)C(=O)N[C@@H]1c2ccccc2CC[C@@H]1OCc1ccccc1,.,0.0%,i,0.0%,-82.2*,.
CC(C)NC(=O)NC(=O)COc1ccc(Br)cc1Br,6.51µM*,-20.3%,-12.3%,-24.5%,49.3,7.31µM*
CC1CCN(C(=O)C2CCCN(S(=O)(=O)c3cccc4nsnc34)C2)CC1 (stereo not given),13.2%[46.1 µM],-8.0%,i,-9.7%,-27.9,14.0%[46.1 µM]
O=C(NC1=NC2CCCCC2N1)c1ccccc1 (stereo not given),?,-5.9%,i,12.6µM*,-5.5,?
O=C(Cc1cccs1)Nc1nc(-c2ccc(F)cc2F)cs1,?,.,.,-29.2%,-0.1,1.64µM*
CCOC(=O)c1nnn(CC(=O)Nc2cc(F)ccc2F)c1C(=O)OCC,15.5%,-1.3%,-10.3%,0.1%,22.7,18.8%
Fc1ccc(NC(=S)NN=Cc2ccccc2Cl)cc1,?,-1.5%,-24.8%,5.3%,-16.4,-10.3%[46.1 µM]
CC1=CC[C@@H](COc2ccccc2)O[C@@]2(C1)C(=O)Nc1cccc(Br)c12,3.8%[14.2 µM],.,.,.,.,?
C[N+](C)(C)Cc1ccccc1,10.5%,-8.9%,-12.2%,35.5µM*,-12.6,-2.2%
Cc1ccc(C)c(Cn2c3ccccc3c3cnn(CC(=O)NC(C)CCc4ccccc4)c(=O)c32)c1 (stereo not given),10.0%[46.1 µM],-13.0%[7.34 µM],-11.2%[7.34 µM],-13.2%,-37.0,1.0%[46.1 µM]
O=Cc1s/c(=N\S(=O)(=O)c2ccccc2)n(CCCCl)c1Cl,?,?,?,7.94µM*,-107.9*,?
O=C(Nc1nccs1)C1CC(=O)N(CCc2ccc(F)cc2)C1 (stereo not given),-12.3%[46.1 µM],-13.7%,-12.2%,-13.9%,-62.2*,25.9%[46.1 µM]
CNc1nc2cnc(Nc3ccc(C(F)(F)F)cc3)cc2n1-c1cc(OC)c(OC)c(OC)c1,.,.,.,.,-13.8,.
Cc1ccc(C)c(S(=O)(=O)N2CCN(C(=O)C3CCN(c4ncnc5sc(C)c(C)c45)CC3)CC2)c1,?,-18.6%,-1.9%,?,-67.3*,?
CON(C)C(=O)c1nnc2c3ccccc3n(S(=O)(=O)c3ccc(C)cc3)c2n1,16.4%[14.2 µM],.,.,.,.,.
CC(=O)N1CCc2c(sc(NC(=O)C3CC3)c2-c2nc3ccccc3s2)C1,-0.4%,?,?,25.1µM*,12.2,.
COc1ccccc1C(=O)Nc1ccc(N2CCCCC2)cc1,7.94µM*,-4.9%,-21.0%,4.7%,-8.3,?
O=C(NCc1ccco1)c1ccc2c(c1)N(Cc1ccccc1F)C(=O)c1ccccc1S2(=O)=O,-26.8%[46.1 µM],-13.0%,-17.5%,4.9%,-66.1*,-1.4%[46.1 µM]
CCOc1cc(CNCCCN2CCOCC2)cc(Cl)c1OCC(=O)NC(C)(C)C,?,-6.4%,-6.2%,-9.3%,1.2,?
CCc1ccc(S(=O)(=O)N(C(=O)c2ccncc2)c2ccc3oc(C)c(C(=O)OC)c3c2)cc1,?,-21.5%[7.34 µM],-20.9%[7.34 µM],-5.5%,-64.3*,?
COC(=O)c1cccc(Nc2nn3c(=O)c4cc5c(cc4nc3s2)OCO5)c1,27.9%[46.1 µM],8.1%,5.0%,-19.3%,6.5,17.3%[46.1 µM]
NC(N)=N/N=C/c1ccccc1,-3.3%,-11.9%,-11.0%,3.8%,6.3,?
Cc1cn2c(=O)cc(COC(=O)c3cccc(NC(=O)C(C)Oc4ccccc4)c3)nc2s1 (stereo not given),.,-14.7%,i,5.9%,-64.4*,-2.2%[46.1 µM]
SMILES,MARV entry inh,VACV Venus inh,Vaccinia mCherry,FMDV antiviral,HCMV inh,Lassa entry inh
Cc1nc(SCc2cccc(Cl)c2)nc2c1CCCC2,6.0%[46.1 µM],-2.8%,-4.6%,7.6%,18.4,1.3%[46.1 µM]
OC(CN1CCN(C(c2ccccc2)c2ccccc2)CC1)c1ccc(Br)cc1 (stereo not given),.,.,.,-6.8%,-30.3,.
CCN1CCN(S(=O)(=O)c2cc(OCC(=O)NC3CCCCC3)c(C)cc2Cl)CC1,?,.,.,?,-65.0*,-25.9%
O=C1c2ccccc2C(=O)N1OS(=O)(=O)c1ccc(F)cc1,.,.,.,?,-7.2,.
CCCc1c(-c2ccc(F)cc2)ncn1Cc1ccccc1OC,.,-16.9%,-17.2%,?,?,.
Cc1ccc(NC(=O)c2cn3c4c(ccc(Cl)c4c2=O)OC(C)C3)c(C)c1 (stereo not given),.,-2.1%,-7.8%,0.5%,-12.9,28.0%[46.1 µM]
Cc1ccc(Nc2nnc(-c3ccc(C)c(S(=O)(=O)N4CCOCC4)c3)c3ccccc23)c(C)c1,.,-32.0%,-15.0%,-18.6%,-66.2*,?
CCCC(=O)N(C)c1ccc(/C=C2\C=Cc3ccccc32)cc1,.,-23.0%,?,.,.,.
O=c1c2cnn(-c3ccccc3)c2nc(-c2ccco2)n1-c1ccccc1,?,.,.,14.1µM*,-71.4*,?
CCN(Cc1ccccc1)C(=O)c1[nH]c2ccc(OC)cc2c1C,1.4%[46.1 µM],-19.5%,-13.8%,22.6%,-17.8,-43.6%[46.1 µM]
CCc1ccc(NC(=O)C2CCN(S(=O)(=O)c3c(C)noc3/C=C/c3ccco3)CC2)cc1,6.0%[46.1 µM],-10.8%,-6.7%,?,?,2.1%[46.1 µM]
CCOC(=O)C1CSCCS(=O)(=O)N1Cc1cccc(F)c1 (stereo not given),.,.,.,.,-7.7,.
O=C(Nc1nnc(-c2ccccc2)s1)C1CCCN(C(=O)c2ccoc2)C1 (stereo not given),.,-14.3%,-7.5%,.,.,.
CC12CCC(C(=O)Nc3ccccc3)(C(Br)C1=O)C2(C)C (stereo not given),?,-22.6%,-1.1%,-29.3%,?,-2.4%
COc1cc(-c2ccccc2)nc(N)n1,?,.,.,77.1%,71.4,11.6µM*
Cc1ccccc1C(=O)O/N=C(\N)Cc1cccs1,?,-20.5%,i,1.8%,-61.7*,8.5%[46.1 µM]
CC(=O)O[C@H]1CC[C@]2(C)C3CC[C@]4(C)[C@@H]([C@H](C)/C=C/[C@H](C)C(C)C)CC[C@H]4[C@@]34C=C[C@]2(C1)N(C(=O)c1ccccc1)O4 (stereo not given in full),.,.,.,.,6.8,.
Nc1nc(N)c(-c2cccc(C(F)(F)F)c2)c(Cc2cccc(C(F)(F)F)c2)n1,?,3.98µM*,4.47µM*,-29.3%,-75.4*,?
CCN(CCCNC(=O)c1cc2c(=O)n(CC)c3ccccc3c2s1)c1ccccc1,16.4%[46.1 µM],-8.8%,-14.3%,-27.6%,-22.1,-12.3%[46.1 µM]
O=C(COc1ccc(Cl)cc1Cl)N/N=C/c1ccc(OC2OC(CO)C(O)C(O)C2O)cc1 (stereo not given),.,.,.,12.7%,-79.4*,.
CCS(=O)(=O)N1CC2(CN(C(=O)Nc3c(C)noc3C)[C@@H](CO)c3[nH]c4cc(OC)ccc4c32)C1,.,.,.,.,-8.1,.
COc1cccc(C(=O)Nc2nc(-c3nnn(-c4ccccc4C(F)(F)F)c3C)ns2)c1,.,-24.5%,-22.2%,-10.9%,-76.0*,14.6%[46.1 µM]
COCCNC(=S)N1CCc2cc(OC)c(OC)cc2C1COc1ccc(C(C)C)cc1 (stereo not given),13µM*,-23.8%,-22.7%,-25.9%,55.9,?
COc1ccc(CNC(=O)c2cn(-c3cccc(OC)c3)c(=O)c3ccccc23)cc1,.,-8.5%,-8.9%,-16.0%,-37.5,-0.2%[46.1 µM]
O=C(Nc1ccc(F)cc1)N1CC(=O)N2[C@H](CO)[C@@H](c3ccc(Br)cc3)[C@H]2C1,.,.,.,.,-0.9,.
